Sampled rows, rich in hits. Any-hit rate of the full collection: about 4.8%.
TSHR ag = agonists of human thyroid stimulating hormone receptor. P16473. HEK293-CNG-TSHR cells (CNG channel as cAMP sensor), membrane potential dye, cAMP. Potency, µM (titrated, usually from 57.1 µM), for the others: at the highest dose activation, most hits filed as activators. hit rate 0.48% among 73,000. AID 926; active means well fitted activation curve with a large enough effect in the main read-out, with a control signal flat, not every such curve was filed as active; inconclusive means small, poorly fitted or top-dose-only effect, or a change in a side signal; inactive means no such curve, though single readings can be large or run the other way; % of control where 0% means no effect;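 further: the control signal comes from parental cells without the receptor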
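HEK 293 cells stably expressing TSHR and a cAMP-gated CNG channel; parental CNG-only cells as counterscreen. Cells preloaded 60 min with membrane potential dye plus 100 uM RO 20-1724, then compound 30 min; fluorescence read at 590 nm.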
Caspase-7 inhib = allosteric or competitive inhibitors of human caspase-7; P55210; recombinant caspase-7, Ac-DEVD-AFC fluorescence rate; Potency, µM (doses to about 57.5 µM), for inactives: at the top dose activity change, negative = inhibition, usual class: inhibitors; hit rate 0.02% among 75,000; active means well fitted inhibition curve with a large enough effect in the main read-out, with a control signal flat, not every such curve was filed as active; inconclusive means small, poorly fitted or top-dose-only effect, or a change in a side signal; further: % of control where 0% means no effect
Casp1 inh = caspase-1 (human) inhibition, allosteric or competitive | P29466 | Caspase-1 enzyme, Ac-WEHD-AFC fluorogenic rate | Potency, µM (series often up to 57.5 µM), for inactives: at the highest dose activity change, negative = inhibition, actives largely listed as inhibitors | hit rate 0.03% among 75,000;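 further: plate controls were vehicle for no effect and no substrate for full effect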
ALOX15 inhib = inhibitors of human 15-lipoxygenase (ALOX15) | AID 887 | purified 15hLO-1, xylenol orange hydroperoxide absorbance | hit rate 1.4% among 74,000 | P16050 | Potency, µM (titrated, usually from 57.1 µM), for inactives: at the top dose activity change, negative = inhibition, most hits filed as inhibitors; further: on the % scale 0 is the no-effect control and ±100 the full control effect; nearly all actives have a fitted effect of over 55% in size
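Hydroperoxide formed from arachidonic acid (50 uM) by purified human 15hLO-1 (40 nM) oxidizes ferrous iron, and the ferric-xylenol orange complex is read at 573 versus 405 nm. Compounds were preincubated 15 min; reaction ran 6 min at room temperature.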
HEK293 cAMP ctrl = raises cAMP in parental HEK293 cells, TSHR agonist counter-screen | parental HEK293 CNG cAMP sensor, membrane potential fluorescence | Potency, µM (doses to about 57.1 µM), for the others: at the highest dose activation, most hits filed as activators | hit rate 2.5% among 73,000 | AID 938; further: % of control where 0% means no effect; nearly all actives have a fitted effect of over 55% in size
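Counterscreen for endogenous-receptor signalling: CNG-channel HEK 293 cells report cAMP rise by membrane depolarization. After 60 min dye equilibration with 100 uM RO 20-1724, compounds incubated 30 min before bottom-read fluorescence at 590 nm.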
ERK AVP inh = vasopressin-driven ERK pathway inhibition. HEK293-V1b, vasopressin-stimulated pERK AlphaScreen. Potency, µM (highest dose often 57.5 µM), for inactives: top-dose activity, negative = inhibition, most hits filed as inhibitors. hit rate 0.99% among 72,000; further: on the % scale 0 is the no-effect control and ±100 the full control effect; nearly all actives have a fitted effect of over 55% in size
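qHTS, compounds titrated on V1b-expressing HEK293 cells. Preincubation 30 min at 37C, vasopressin 25 nM for 5 min, lysis 10 min, bead incubation 5 hr at room temperature.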
* marks the source's active call; other numbers are inactive results; ? = inconclusive; . = not tested or not shown; [ ] = dose if it differs, or a comment. Unless noted, the call rests on the fitted dose curve; in most records, active means well fitted curve in the direction sought with a large enough effect; inconclusive means small, poorly fitted or top-dose-only effect, or another doubt; inactive means no such curve, though single readings can be large; an effect the other way counts as inactive or inconclusive. Potency means the concentration at half of the fitted maximal effect.

SMILES	TSHR ag	Caspase-7 inhib	Casp1 inh	ALOX15 inhib	HEK293 cAMP ctrl	ERK AVP inh
CN(C)/C=C1\C(=O)c2ccc(N(C)C)nc2CC1c1ccccc1 (stereo not given)	6.7%	?	.	5.01µM*	11.5%	13.3%
N#CC1=C(N)SC(N)=C(C#N)C1c1ccnc2ccccc12	?	-27.1%	?	3.98µM*	?	-31.9%
Nc1c(S(=O)(=O)c2cccs2)c2nc3ccccc3nc2n1Cc1cccs1	?	?	.	?	?	-4.7%
CCOC(=O)C1=C(CS(=O)(=O)c2ccc(F)c(C)c2)NC(=O)NC1c1ccc(O)c(O)c1 (stereo not given)	?	-4.1%	0.0%	?	?	25.1µM*
Cc1c(C(=O)NN2CCOCC2)nn(-c2ccc(Cl)cc2Cl)c1-c1ccc(I)cc1	-0.1%	-4.3%	-3.0%	?	-0.7%	-3.7%
CC(=O)Nc1ccc(S(=O)(=O)N(Cc2ccco2)CC2CCCO2)cc1 (stereo not given)	20.0%	0.1%	-2.4%	-2.1%	8.2%	-12.8%
COc1ccc(COC(=O)N/N=C2/C[C@@H](O)[C@@H](O)[C@@H]3[C@H]4C(=O)N(c5ccc(F)cc5F)C(=O)[C@@H]4CC[C@@H]23)cc1	1.1%[11.4 µM]	3.1%[11.5 µM]	-3.8%[11.5 µM]	2.3%[11.4 µM]	-0.5%[11.4 µM]	6.8%[11.5 µM]
CCNc1ncc2nc(-c3ccccc3)c(=O)n(-c3ccc(OC)cc3)c2n1	?	?	.	7.6%	?	13.4%
COc1ccc(Oc2ncc3nc(-c4ccccc4)c(=O)n(C4CC4)c3n2)cc1	?	?	?	-6.0%	?	-5.1%
C/C(=C\CO)CCC(C)CCCC(C)CCCC(C)C (stereo not given)	.	-0.6%	2.3%	-5.4%	.	27.6%
CN1CCN(c2ccnc(-c3cccc(NS(C)(=O)=O)c3)n2)CC1	4.9%	0.3%	0.0%	-12.7%	4.2%	-21.4%
CCC/C=C(\CCC)C(NC(=O)c1ccc(C(F)(F)F)cc1)c1ccccc1 (stereo not given)	?	2.3%	-0.2%	.	15.8µM*	5.1%
O=C(C1COc2ccccc2O1)N1CCc2ccccc21 (stereo not given)	27.3%	-16.0%	-5.3%	15.8µM*	10.2%	-1.2%
O=C(CN1C(=O)COc2ccccc21)N(Cc1cccnc1)Cc1ccccc1F	?	2.5%	0.0%	11.7%	10µM*	-15.6%
CC1=C(C(=O)Nc2ccccc2)C(c2ccco2)C(C#N)=C(SCc2ccccc2)N1 (stereo not given)	.	-11.8%	-9.6%	?	25.9%	18.8%
COc1ccccc1CCn1c(=O)c(-c2ccc(F)c(F)c2)nc2cncnc21	?	-17.7%	-13.7%	-23.1%	?	?
Cc1cc2cc(CN(Cc3ccc4c(c3)OCO4)C(=O)c3cnccn3)c3nnnn3c2cc1C	?	0.4%	2.0%	?	31.6µM*	-25.4%
CCSC(C)CC1C/C(=N/O)c2c(CC)noc2C1 (stereo not given)	15.6%	-0.9%	0.6%	-23.1%	19.2%	-14.3%
Cc1ccccc1-c1nc(CS(=O)(=O)CC(=O)Nc2cc(F)ccc2F)c(C)o1	?	-5.6%	-5.3%	-19.9%	?	12.6µM*
Nc1nc(CC(=O)O)cs1	-0.7%	-0.1%	?	-5.0%	24.2%	-5.9%
COCc1[nH]nc2c1C(c1ccsc1)C(C#N)=C(N)O2 (stereo not given)	7.3%	0.8%	-0.8%	-9.8%	4.0%	?
Cc1ccc(S(=O)(=O)Oc2ccc(N=Nc3ccc(-c4ccc(N=Nc5c(O)ccc6cc(S(=O)(=O)O)cc(S(=O)(=O)O)c56)c(C)c4)cc3C)cc2)cc1	4.0%	-7.7%	-3.7%	?	12.3%	25.1µM*
COc1cc(CNCCO)ccc1OCC(=O)Nc1ccc(Br)cc1	13.5%	-1.3%	-3.1%	-13.0%	11.7%	-5.0%
CC#N	2.1%	0.7%	-0.8%	5.7%	-9.0%	-3.6%
O=C(Nc1c(-c2ccccc2)nc2sccn12)c1ccccc1	-8.7%	0.3%	-0.5%	2.8%	-9.5%	.
O=C(CN1CCN(C(=O)N2CCCCC2)CC1)Nc1ccc(F)cc1	-10.9%	-0.9%	0.7%	5.7%	2.0%	6.8%
O=C(Cc1ccccc1)N1CCC(c2nc(-c3ccc(F)cc3)no2)CC1	?	-0.6%	-0.6%	?	?	20µM*
COc1ccc2c(c1)CCc1c(-c3noc4c3CCc3cc(OC)ccc3-4)noc1-2	2.3%[11.4 µM]	-1.5%[11.5 µM]	-0.3%[11.5 µM]	2.5%[11.4 µM]	-2.5%[11.4 µM]	3.0%[11.5 µM]

Screens deposited in PubChem BioAssay by National Center for Advancing Translational Sciences (NCATS).
